Data taken from PubChem BioAssay AID485364 (National Center for Advancing Translational Sciences (NCATS), 2010).
About 11,000 (3.1%) of roughly 360,000 compounds were called active. Entries that show only a call come without a potency. Roughly 4% stayed inconclusive and do not appear here. The sample holds actives, similar compounds and a random draw of the others, so the mix is not that of the screen. The call rests on the fitted dose curve; in most records, active means well fitted inhibition curve with a large enough effect; inconclusive means small, poorly fitted or top-dose-only effect; inactive means no such curve, though single readings can be large or run the other way.

The compounds below were run against Schistosoma mansoni thioredoxin glutathione reductase (TGR) (UniProt Q962Y6) (assay: qHTS Assay for the Inhibitors of Schistosoma Mansoni Peroxiredoxins). Conditions: purified TGR, DTNB reduction, TNB absorbance 405 nm; series mostly up to 114 µM.
How it was run: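 TGR 20 nM + NADPH 100 uM (dispensed conc.), cpd preinc 15 min RT; start with NADPH (500 uM addition) then DTNB (15 mM addition). Kinetic TNB absorbance, 405 nm filter. Four-parameter Hill fit across titration.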
Further: nearly all actives have a fitted effect of over 60% in size.
Potency means the concentration at half of the fitted maximal effect.

Compound | Potency
CCN(CC)CCNC(=O)c1cc2c(=O)oc3ccc(C)cc3c2s1 | inactive
Cc1ccc(Cl)cc1N1CCN(C(=O)c2cn(C)c3ccc(S(=O)(=O)N(C)C4CCCCC4)cc3c2=O)CC1 | inactive
Cc1c2cnn(-c3ccccc3)c(=O)c2c(C)n1C(C)C(=O)Nc1ccc(Br)cc1F (stereo not drawn) | inactive
CCc1ccc(CNC(=O)c2cc3cc4ccc(OC)cc4nc3o2)cc1 | inactive
CCN(CC)C(=O)CSc1nc2ccsc2c(=O)n1Cc1ccccc1Cl | inactive
CCOC(=O)c1cc(NC(=O)c2ccc(F)cc2)c(=O)n2c1oc1ccccc12 | inactive
CCOC(=O)c1ccc(NC(=O)C2CC(=O)N(c3ccc(C(C)C)cc3)C2)cc1 (stereo not drawn) | inactive
O=C(COc1ccccc1Cl)N1N=C(c2cccs2)CC1c1ccco1 (stereo not drawn) | 35.5 µM (active)
O=CN1CCN(C2CC(=O)N(c3ccc4c(c3)OCO4)C2=O)CC1 (stereo not drawn) | 44.7 µM (active)
CCCC(=O)NC(=S)Nc1ccc(CN2CCOCC2)cc1 | inactive
CCN1C(=O)[C@@H]2[C@@H](c3ccc(-c4ccc(OC)cc4)c(OC)c3)N3CCC[C@@]3(C(=O)OC)[C@@H]2C1=O | inactive
COc1cc(C2CC(=O)c3cnc(NC(C)=O)nc3C2)cc(OC)c1OC (stereo not drawn) | inactive
COc1ccc(OC)c(NC(=O)C2CCN(S(=O)(=O)c3ccc(C)cc3)CC2)c1 | inactive
C=CCn1c(SCC(=O)NC(=O)Cc2ccccc2)nc2ccccc2c1=O | 89.1 µM (active)
CNC(=O)c1ccc(-c2nc(CN3CCc4ccccc43)c(C)o2)cc1 | inactive
O=S(=O)(NC1CC1)c1ccc(F)c(F)c1 | inactive
CCCCOC(=O)CNc1nnc(SCC(=O)OCC)[nH]c1=O | 14.1 µM (active)
COc1ccc(-n2c(SC)nc(O)cc2=O)cc1 | inactive
O=C1NC(=O)N(Cc2ccco2)C(=O)/C1=C\c1cccn1CCOc1ccccc1 | 11.2 µM (active)
O=C1C(Cl)=C(N2CCOCC2)C(=O)N1c1ccccc1 | inactive
Cc1nnc(NC(=O)CSc2nc3c([nH]c4ccccc43)c(=O)n2-c2cccc(Cl)c2)s1 | inactive
COc1cc(NC(=O)Nc2ccc(C)cc2)cc([N+](=O)[O-])c1 | inactive
COc1ccccc1CN1CCC(CNC(=O)c2cnn(-c3ccccc3Cl)c2C2CCN(C(=O)OC(C)(C)C)CC2)CC1 | inactive
Cc1cc(C)cc(NC(=O)CCCc2nc(-c3ccccc3Cl)no2)c1 | inactive
CCOc1cccc(CC(=O)N2CCc3c([nH]c4ccccc34)C2c2ccc(OC)cc2)c1OCC (stereo not drawn) | inactive

Compound | Potency
CC[C@]1(c2ccccc2OC)C(=O)N(C(=O)OC)N1C(=O)OC | 31.6 µM (active)
Cc1ccc(Cn2c(CCCNC(=O)C3CCCCC3)nc3ccccc32)cc1 | inactive
COc1ccc(C(CC(=O)N2CCN(c3ccccc3)CC2)c2c(O)cc(OC)cc2OC)cc1 (stereo not drawn) | inactive
COc1cc(NC(=O)CSc2nc3nc(C)c(Cc4ccc(C)cc4)c(C)n3n2)cc(OC)c1OC | inactive
Cc1nc2ccccn2c(=O)c1NC(=O)c1cccs1 | inactive
O=C(CN1C(=O)COc2ccccc21)Nc1ccc(F)cc1 | 70.8 µM (active)
CCOC(=O)c1cc(-c2ccccc2)n(CCC(=O)Nc2ccccc2CC)c1C | inactive
Cc1nc2c(-c3ccc(F)cc3)c(C)nn2c(C)c1CCC(=O)NCc1ccco1 | inactive
Cc1nnc(SCC(=O)NC2CCCC2)s1 | inactive
CCCCNC(=O)c1cc(-c2ccc(Cl)c(Cl)c2)on1 | inactive
COc1ccc(NC(=O)CSc2nccn2Cc2ccc3c(c2)OCO3)cc1 | inactive
Cc1ccccc1CN1CCC(CNC(=O)c2c(C)oc3ncnc(N4CCCCC4)c23)CC1 | inactive
COc1cccc(CNC(=O)Cn2c(=O)c3cccn3c3ccc(F)cc32)c1OC | inactive
C/C(=C\c1ccco1)C1Nc2cccc3cccc(c23)N1 | 3.55 µM (active)
CC1(C)Cc2ccccc2-c2[nH]c(=S)[nH]c(=O)c21 | inactive
COc1ccc(-c2nc(C)c(CCNC(=O)c3ccc(C(F)(F)F)cc3)s2)cc1OC | inactive
S=C(NCc1ccc2c(c1)OCO2)NCc1ccco1 | 35.5 µM (active)
COc1cccc2c1cc1c(=O)n(CC(=O)N3CCN(c4cccc(Cl)c4)CC3)nc(C)n12 | inactive
O=C(CSc1nccn1Cc1ccc(Cl)cc1)NCc1ccccc1 | inactive
CC(=O)c1cc(-c2ccccc2)n(CC(=O)NC2CCCCC2)c1C | inactive
CCC(=O)N1CCc2cc(Br)cc(S(=O)(=O)CCC(=O)N3CCN(c4ccc(F)cc4)CC3)c21 | inactive
COc1ccc(N2CCN(C3=NS(=O)(=O)C(c4cccc(Br)c4)=C3C)CC2)cc1 | inactive
CCOc1ccc(N2C(=O)CSC2=NC#N)cc1 | inactive
CC(=O)Nc1cccc(NC(=O)CSc2cn(CC(=O)N3CCCC3)c3ccccc23)c1 | inactive
COc1ccc(C2C=C(c3ccc(Br)cc3)Nc3nc(NS(C)(=O)=O)nn32)cc1 (stereo not drawn) | 22.4 µM (active)

Compound | Potency
Cc1c(C(=O)O)cccc1-n1c(C)cc(/C=C2\C(=O)NC(=O)N(c3ccc4c(c3)OCO4)C2=O)c1C | 14.1 µM (active)
CCOc1ccc2nc(N3CCC(C(=O)Nc4cc(C)ccc4C)CC3)sc2c1 | inactive
Brc1ccc(C2=CC(c3ccco3)n3ncnc3N2)cc1 (stereo not drawn) | 17.8 µM (active)
CCOC(=O)C1(CCc2ccccc2)CCN(Cc2ccco2)CC1 | inactive
O=C(Cn1ncn2nc(-c3cccs3)cc2c1=O)NCc1cccc(Br)c1 | inactive
COc1ccc(S(=O)(=O)N2CCC(C(=O)N3CCCC3)CC2)cc1C | inactive
CCOC(=O)c1cc2c(=O)n3ccccc3nc2n(CC2CCCO2)c1=NC(=O)c1ccccc1F (stereo not drawn) | inactive
COc1ccc(N2C(=O)C3CCCN3C2c2cccs2)cc1 (stereo not drawn) | inactive
CCOC(=O)c1c(C)[nH]c(CCC(=O)NCCCN2CCN(c3cc(C)ccc3C)CC2)c1C | inactive
CC(C)C1C2=C(CC(C)(C)CC2=O)ON1c1ccccc1 (stereo not drawn) | 28.2 µM (active)
O=C(NNC(=O)c1ccc(-n2cncn2)c([N+](=O)[O-])c1)c1ccccc1 | inactive
CCc1ccccc1NC(=O)CSc1nc(C)c(C(=O)Nc2ccccc2)c(-c2ccc(Cl)cc2)c1C#N | inactive
CC1CCN(c2nc3ccc(C(=O)N4CCN(c5ccccc5)CC4)cc3s2)CC1 | inactive
CNc1ccc(-c2nc(-c3ccccc3C)no2)cc1[N+](=O)[O-] | inactive
COc1cccc2c1cc1c(=O)n(CC(=O)N3CCN(c4ccccc4)CC3)nc(C)n12 | inactive
CCC(=O)Nc1cccc(-c2nc3cc(C)ccc3o2)c1 | inactive
Cc1c(NC(=S)Nc2ccccc2)c(=O)n(-c2ccccc2)n1C | inactive
CCOC(=O)c1ccc(N2C(=O)c3[nH]nc(-c4ccccc4)c3C2c2ccc(C(C)C)cc2)cc1 (stereo not drawn) | inactive
CC1=Nc2cc(C(=O)N3CCC(C)CC3)ccc2Sc2ccc(Cl)cc21 | inactive
CC(C)CNC(=O)COC(=O)/C=C/c1ccco1 | inactive
Clc1cccc(-c2nc3nc4ccccc4nc3n2Cc2ccco2)c1 | 17.8 µM (active)
Cc1ccc(-c2cc(C(=O)Oc3ccccc3Cl)no2)cc1C | inactive
CCOc1ccc(NC(=O)c2cc(S(=O)(=O)N3CCCC3)c[nH]2)cc1 | inactive
CCOC(=O)c1scc(-c2ccccc2)c1S(=O)(=O)Nc1ccccc1F | inactive
CCCCCn1c(=O)[nH]c2cc(C(=O)Nc3ccc(F)cc3)ccc2c1=O | inactive

Compound | Potency
CCS(=O)(=O)c1ncc(N(Cc2ccc(F)cc2)Cc2ccco2)c(C(=O)Nc2cc(C)ccc2C)n1 | inactive
COc1ccccc1CNC(=O)c1ccccc1NC(=O)c1nsc2ccccc12 | inactive
CCOc1ccc(NC(=O)C(=O)NCCc2csc3nc(-c4ccccc4F)nn23)cc1 | inactive
Cc1ccc(S(=O)(=O)c2c(Nc3cccc(Cl)c3)sc(C(=O)c3ccc4c(c3)OCO4)c2N)cc1 | inactive
CCOc1ccc(N(CC(=O)Nc2cccc(OC)c2)S(C)(=O)=O)cc1 | inactive
CCN1C(=O)[C@H]2[C@@H](c3ccc(-c4ccc(F)cc4)cc3)N[C@@](Cc3ccccc3)(C(=O)OC)[C@H]2C1=O | inactive
COc1ccc(C2Sc3ccccc3NC3=C2C(=O)c2ccccc23)c(OC)c1OC (stereo not drawn) | inactive
CCn1c(SC)nc(O)c(C(c2ccc(OC)c(O)c2)c2c(O)nc(SC)n(CC)c2=O)c1=O | 3.98 µM (active)
CCC(Sc1nc2n[nH]c(C)c2c(=N)n1-c1ccccc1Cl)C(=O)N(CC)CC (stereo not drawn) | inactive
Cn1c(=O)n(Cc2c(F)cccc2Cl)c(=O)c2c1nc1n2CCN1c1ccc(F)cc1 | inactive
CON(C)S(=O)(=O)c1ccc2c(c1)NC(=O)C1CCCN21 (stereo not drawn) | 12.6 µM (active)
Cc1ccc(/C=C/C(=O)O)cc1S(=O)(=O)N1CCC(Cc2ccccc2)CC1 | 25.1 µM (active)
Cc1ccc(Cn2c(C)c3cnn(CC(=O)NCc4ccccc4)c(=O)c3c2C)cc1 | inactive
Cc1oc(-c2ccccc2F)nc1CS(=O)CC(=O)NCCN1CCCCC1C (stereo not drawn) | inactive
Cc1cc(C)c(OCC(=O)N/N=C/c2ccco2)c(C)c1 | inactive
O=C(NCCCN1CCOCC1)c1ccc([N+](=O)[O-])cc1[N+](=O)[O-] | inactive
Cc1cc(Cl)ccc1N1C(=O)CC(SCCC(=O)O)C1=O (stereo not drawn) | 39.8 µM (active)
CCCCSc1ncnc2c1sc1nc(N3CCOCC3)c3c(c12)CCCC3 | inactive
CCCS(=O)(=O)N1CCC(n2c(C(F)(F)F)nc3cccnc32)CC1 | inactive
COc1cc(/C=N/Nc2ccc(C)cc2)cc(Br)c1O | 10 µM (active)
COc1ccc2c(CNCCc3ccccc3C)c(C(=O)O)n(Cc3ccccc3C)c2c1 | inactive
COc1ccccc1CNC(=O)C(Cc1ccccc1)NS(=O)(=O)c1ccc2c(c1)oc(=O)n2C (stereo not drawn) | inactive
COC(=O)C1=CN(Cc2ccc(OC)cc2)C=C(C(=O)OC)C1c1ccc(O)c(OC)c1 | inactive
